Screening data as filed in PubChem.
An excerpt weighted towards active compounds, which were near 7.4% of everything screened.
ELG1 genotoxic = genotoxicity induction in ELG1-luciferase HEK293T cells; HEK293T ELG1-luciferase reporter, luminescence, 16 h; Potency, µM (top dose mostly 46 µM), inactives show at the highest dose activity change, positive = activation, most hits filed as activators; 330,000 tested, 1.3% active; AID 504466; further: % of control where 0% means no effect; nearly all actives have a fitted effect of over 60% in size
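HEK293T cells expressing luciferase-tagged ELG1 were treated with compound or DMSO for 16 hr at 37°C. Luciferase activity was then read after 30 min with ONE-Glo at room temperature; rising signal flags genetic stress.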
Rab9 promoter act = activators of Rab9 promoter; Huh7 Rab9 promoter-luciferase reporter, luminescence, 24 h; Potency, µM (doses to about 9.22 µM), inactives show at the highest dose activation, negative = inhibition, actives largely listed as activators; 320,000 tested, 2.8% active; further: % of control where 0% means no effect; nearly all actives have a fitted effect of over 60% in size
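Quantitative HTS format; Huh7 Rab9-luciferase reporter cells (1500/well) receive compound 2 h post-plating, incubate 24 h at 37 °C, then get luciferase reagent for 10 min before luminescence reading.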
SMN2 splice enh = enhancers of SMN2 splice variant expression | HEK293 SMN2-luciferase splicing reporter, luminescence, 30-36 h | Potency, µM (series often up to 46.1 µM), without a hit: at the top dose activity change, positive = activation, usual class: activators | 210,000 tested, 2.8% active | AID 1458; further: % of control where 0% means no effect; nearly all actives have a fitted effect of over 55% in size
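qHTS luciferase splicing reporter: luminescence rises when SMN2 exon 7 is included in transfected HEK293 cells. Compound exposure lasted 30-36 h at 37C, with 4.5 mM final sodium butyrate as control, followed by a ONE-Glo read.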
NPC1 prom act = activates the NPC1 promoter; Potency, µM (doses to about 9.22 µM), for the others: top-dose activation, usual class: activators; Huh7 NPC1 promoter luciferase reporter, 24 h; 320,000 tested, 2.4% active; further: % of control where 0% means no effect; nearly all actives have a fitted effect of over 60% in size
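Luminescence read-out of NPC1 promoter-driven luciferase in stably transfected Huh7 cells; compounds delivered in DMSO and left 24 h at 37C, 5% CO2, qHTS titration format.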
FLuc modulator = counter-screen for miR-21 project: firefly luciferase inhibitors or activators; purified FLuc, Km substrates, luminescence inhibition; 360,000 tested, 6.9% active; P08659; Potency, µM (top dose mostly 57.5 µM), for inactives: top-dose activity change, negative = inhibition, hits mostly inhibitors; AID 588342;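 further: plate controls were vehicle for no effect and reference inhibitor for full effect; nearly all actives have a fitted effect of over 55% in size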
Target sequence (P08659 whole entry, looked up): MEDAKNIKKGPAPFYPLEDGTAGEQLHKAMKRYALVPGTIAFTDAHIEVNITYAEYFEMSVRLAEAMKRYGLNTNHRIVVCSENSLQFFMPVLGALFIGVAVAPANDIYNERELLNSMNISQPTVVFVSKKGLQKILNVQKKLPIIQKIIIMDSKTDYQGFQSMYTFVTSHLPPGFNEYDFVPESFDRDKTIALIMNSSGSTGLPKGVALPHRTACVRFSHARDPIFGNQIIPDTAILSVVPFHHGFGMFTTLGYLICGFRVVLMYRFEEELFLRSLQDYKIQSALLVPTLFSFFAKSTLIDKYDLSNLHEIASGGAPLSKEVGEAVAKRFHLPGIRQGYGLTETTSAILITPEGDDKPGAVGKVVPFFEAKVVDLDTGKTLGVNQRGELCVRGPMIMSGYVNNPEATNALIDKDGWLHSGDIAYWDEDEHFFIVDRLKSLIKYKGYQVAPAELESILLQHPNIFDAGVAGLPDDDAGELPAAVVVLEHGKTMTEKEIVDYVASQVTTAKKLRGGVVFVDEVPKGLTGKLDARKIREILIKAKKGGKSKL
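Purified P. pyralis luciferase, 10 nM final, with Km-level 10 uM D-luciferin and 10 uM ATP in 50 mM Tris acetate pH 7.5, 10 mM Mg acetate, 0.01% Tween-20, 0.05% BSA; 6-point qHTS titration about 60 µM downward; luminescence read.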
Starred values were filed as active, the others as inactive; u = inconclusive; x = no result shown; ! = a repeat was not active; [ ] = another dose, or the depositor's remark. The call rests on the fitted dose curve; in most records, active means well fitted curve in the direction sought with a large enough effect; inconclusive means small, poorly fitted or top-dose-only effect, or another doubt; inactive means no such curve, though single readings can be large; an effect the other way counts as inactive or inconclusive. Potency means the concentration at half of the fitted maximal effect.

SMILES | ELG1 genotoxic | Rab9 promoter act | SMN2 splice enh | NPC1 prom act | FLuc modulator
CC(=O)Oc1cccc(/C=C2\C=C(c3ccc(C)cc3)OC2=O)c1 | -4% | -1% | -3% | -2% | 2.7µM*
CN(C)CCCc1c2ccccc2nc2ccc(Cl)cc12 | x | x | 2%[9.22 µM] | x | x
Cc1c(F)cccc1NC(=O)C1CCCN1S(=O)(=O)c1ccc(F)cc1 (stereo not drawn) | x | x | -15% | x | -7%
Cc1ccc(-c2nn(-c3ccccc3)cc2C(=O)NCCCN2CCOCC2)cc1 | 1% | 5% | x | 9% | u
CC(=O)Nc1ccc(C(=O)COC(=O)c2ccco2)c(F)c1 | 4% | -8% | x | -4% | 13µM*
Cc1cccc(S(=O)(=O)Nc2cccc(-c3ccc(N4CCCCC4)nn3)c2)c1 | x | x | x | x | 3.4µM*
C/C(=N\OC(=O)c1ccccc1)c1cc(-c2ccc(Cl)cc2)no1 | u | 3.2µM* | u | 2.8µM* | -1%
O=C(NCc1cccnc1)c1ccc(Cl)cc1[N+](=O)[O-] | 3% | -8% | u | -2% | 3%
Cc1c(NC(=O)c2cccs2)cccc1-c1nc2cc(Cl)ccc2o1 | x | x | x | x | 5.4µM*
COc1cccc(C(=O)O/N=C(\N)c2ccccn2)c1OC | 1.8µM* | 0.71µM* | x | u | 0.95µM*
O=C(COc1ccccc1Cl)Nc1ccc(-c2nc3ccccc3s2)cc1 | x | x | 0.79µM* | x | -2%
CC(C)C(=O)Nc1cccc(C(=O)Nc2nnc(C(F)(F)F)s2)c1 | x | x | 14% | x | 17µM*
Cc1ccc(-c2nc(Nc3ccccc3)n[nH]2)cc1 | 0.65µM* | 0.71µM* | 3.5µM* | 0.89µM* | 1.7µM*
N/C(=N\OC(=O)Cc1cccc2ccccc12)c1ccccn1 | u | 23% | 4% | 25% | u
Cc1ccc(OCC(=O)Nc2cc(-c3cccc(C)c3)nn2-c2ccccc2)cc1 | x | x | x | x | -1%
COc1ccccc1-c1cc(-c2ccc(C)cc2)nc(SCc2nnc(-c3ccccc3)o2)c1C#N | -1% | -10% | -20% | -1% | -1%
NC(=O)c1c(NC(=O)c2ccc(F)cc2Cl)sc2c1CCC2 | -2% | u | x | u | 13µM*
CN(Cc1cc(Br)cc(Br)c1O)Cc1c(O)ccc2ccccc12 | x | x | -3%[9.22 µM] | x | x
CCc1ccc(-c2cc(C)no2)cc1S(=O)(=O)NCc1ccc(OC)cc1 | x | x | x | x | -1%
CC(C)(C)c1ccc(S(=O)(=O)NNC(=O)c2cc3ccccc3[nH]2)cc1 | u | 12% | x | 14% | 13µM*
Cc1cc2c(NC(=O)Nc3ccc(C(C)(C)C)cc3)cccc2nn1 | -6% | -8% | x | -2% | 12µM*
O=C(Nc1ccc(NC(=O)c2ccco2)c(Cl)c1)c1ccccc1 | u | u | x | 25% | u
CC(=O)Nc1ccc(C(=O)N/N=C/c2ccc(F)cc2)cc1 | 4% | 0% | -21% | -1% | -13%
N#C/C(=C(/O)c1ccc(F)cc1)c1nc2ccccc2s1 | -2% | 2.5µM* | -35% | 2.5µM* | 9.5µM*
CC(C)C(=O)Nc1cccc(C(=O)Nc2nnc(C(C)C)s2)c1 | u | 1.4µM* | 11µM* | 2.8µM* | u
SMILES | ELG1 genotoxic | Rab9 promoter act | SMN2 splice enh | NPC1 prom act | FLuc modulator
COc1ccc(C(=O)C[n+]2cccc3cc(OC)ccc32)cc1 | -7% | -6% | x | -3% | 3%
CC(=O)Nc1ccc(-c2nc3c(C)cccc3[nH]2)cc1 | 2.9µM* | 1.6µM* | 3.5µM* | 2.5µM* | 2.4µM*
O=C(/C=N/NC(=O)c1ccccc1Br)c1ccccc1 | 6% | 20% | 7% | 7% | 9.5µM*
CCc1ccc(NC(=O)CN(c2ccc(C)cc2)S(=O)(=O)c2cccs2)cc1 | x | x | -6% | x | -11%
COc1ccc(Cn2ccc3nc(C)c(C(=O)NCc4ccc(SC)cc4)cc3c2=O)cc1 | x | x | x | x | 3%
CCOC(=O)c1ccc(-c2ccc(/C=C(\C#N)C(=O)Nc3cccc(C)c3)o2)cc1 | x | x | x | x | -4%
CSc1nsc(/C=C/Nc2ccc(C(=O)O)cc2)c1C#N | -7% | 14% | 3% | -4% | 12µM*
O=C1NC(=O)/C(=C/c2ccco2)N1 | 5% | 0% | x | 0% | -3%
C#CCCCCCCCCCCCC(=O)CC(O)COC(C)=O (stereo not drawn) | x | x | 1% | x | x
COc1cc(/C=N/NC(=S)Nc2cccc(C(=O)O)c2)cc(OC)c1OC | 2% | -1% | u | 1% | 24µM*
COc1ccc2nc(N(Cc3ccccc3)C(=O)CCNC(C)=O)sc2c1 | u | u | x | u | 19µM*
CC(C)(C)c1cc(C(=O)N/N=C/c2cc3c(cc2Br)OCO3)n[nH]1 | 1% | -2% | x | -11% | -6%
CNC(=O)c1c(Cl)cnn1-c1ccc(C)cc1 | u | 3.2µM* | x | 2.2µM* | 12µM*
Cc1ccc(-c2cc(C(=O)NCc3ccccn3)no2)cc1 | 13µM* | u | 28µM* | u | 17µM*
O=C(O)c1ccc(/C=C/c2nc3sc4c(c3c(=O)[nH]2)CCC4)cc1 | 3% | 13% | -13% | 5% | 19µM*
Cc1ccc(-c2cc(C(=O)Oc3ccccc3)c3cccc(C)c3n2)cc1 | x | x | -2% | x | -5%
Cc1ccc(F)cc1NC(=O)CCc1c(C)nn(-c2ccc(N3CCCC3)nn2)c1C | x | x | x | x | -17%
Cc1ccsc1-c1ccnc(-n2cccc2)n1 | 0% | 12% | -13% | 4% | u
O=C(c1ccccc1)c1ccc2nc(-c3ccc(NC(=O)c4ccccc4Br)cc3)[nH]c2c1 | -3% | 8% | -30% | 0% | -14%
COc1ccc(OCCCn2c(=O)oc3ccc(C)cc32)cc1 | x | x | u | x | -10%
O=c1oc2ccccc2cc1NCc1ccccc1O | u | 17% | 5% | 1% | 15µM*
Cc1ccc(Nc2nc(N)c3ccccc3n2)cc1Cl | u | 0.63µM* | x | 0.56µM* | 0.95µM*
CC(=O)c1ccc(NC(=O)CSc2ccc(-c3ccc4c(c3)OCO4)nn2)cc1 | 8% | u | 8% | 23% | u
c1ccc(CNc2ccc3c(c2)ncn3C2CCCCC2)nc1 | 11% | u | 28% | u | 13µM*
Cc1ccc(C)c(N2CCN(C(=O)c3cnn(C(C)(C)C)c3C3CCN(C(=O)OC(C)(C)C)CC3)CC2)c1 | x | x | x | x | 0%
Cc1ccc(OCC(=O)c2cc(C)n(-c3ccccc3)c2C)c([N+](=O)[O-])n1 | -4% | -6% | -58% | -3% | 19µM*
CCC(Cc1ccccc1)NC(=O)c1ccc2nc(N3CCOCC3)sc2c1 (stereo not drawn) | 0% | 5% | x | -3% | 3%
Cc1cccc(C(=O)Oc2ccc(/C=N/O)cc2)c1 | u | 15% | 1% | 26% | 7.6µM*
O=C(O)c1cccc(COc2ccccc2Cl)c1 | x | 0.89µM* | 0.032µM* | u | 0.15µM*
